# Tests used:
# Assay in all cases: PBM binding z-score (relative to random genomic background probes); higher = stronger binding; sequences stand for … in GC…GCGATTGACAGCGTAGAATGAAGG
# [1] = tested on: FXR:RXRa (NR concentration 270 nM, RXRa partner concentration 90 nM)
# Outline: (§1)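 Ligand-free nuclear receptor dimers were applied to custom Agilent 4×180K protein-binding microarrays whose double-stranded probes carried direct-repeat seeds, single-nucleotide variants, half-site ablations and random human genomic background sequences in 34-nt variable regions. Incubation lasted 1 h. Binding z-scores were computed against the random background probes from regression-normalized fluorescence.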
# [2] = tested on: LXRa:RXRa (NR concentration 270 nM, RXRa partner concentration 90 nM)
# Outline: as §1
# [3] = tested on: LXRa homodimer (NR concentration 270 nM)
# Outline: as §1
# [4] = tested on: LXRb:RXRa (NR concentration 270 nM, RXRa partner concentration 90 nM)
# Outline: as §1
# [5] = tested on: LXRb homodimer (NR concentration 270 nM)
# Outline: as §1
# [6] = tested on: PPARa:RXRa (NR concentration 270 nM, RXRa partner concentration 90 nM)
# Outline: as §1
# [7] = tested on: PPARg:RXRa (NR concentration 180 nM, RXRa partner concentration 90 nM)
# Outline: as §1
# [8] = tested on: PPARg:RXRa 270nM:90nM, anti-RXR (NR concentration 270 nM, RXRa partner concentration 90 nM)
# Outline: as §1
# [9] = tested on: PPARg:RXRa 30nM:10nM, anti-RXR (NR concentration 30 nM, RXRa partner concentration 10 nM)
# Outline: as §1
# [10] = tested on: PPARg:RXRa 90nM:30nM, anti-RXR (NR concentration 90 nM, RXRa partner concentration 30 nM)
# Outline: as §1
# [11] = tested on: PPARg:RXRa DBDmut IVT, anti-RXR (DBD mutation: RXRa K156A/R161A, NR concentration 270 nM, RXRa partner concentration 90 nM)
# Outline: as §1
# [12] = tested on: PPARg:RXRa IVT, anti-PPARg (NR concentration 270 nM, RXRa partner concentration 90 nM)
# Outline: as §1
# [13] = tested on: PPARg DBDmut:RXRa IVT, anti-PPARg (DBD mutation: PPARg1 K132A/R137A, NR concentration 270 nM, RXRa partner concentration 90 nM)
# Outline: as §1
# [14] = tested on: PPARg DBDmut IVT, anti-PPARg (DBD mutation: PPARg1 K132A/R137A, NR concentration 270 nM)
# Outline: as §1
# [15] = tested on: PPARg homodimer (NR concentration 180 nM)
# Outline: as §1
# [16] = tested on: PXR:RXRa (NR concentration 270 nM, RXRa partner concentration 90 nM)
# Outline: as §1
# [17] = tested on: PXR homodimer (NR concentration 270 nM)
# Outline: as §1
# [18] = tested on: RARa:RXR (NR concentration 270 nM, RXRa partner concentration 90 nM)
# Outline: as §1
# [19] = tested on: RARa homodimer (NR concentration 270 nM)
# Outline: as §1
# [20] = tested on: RARb:RXRa (NR concentration 270 nM, RXRa partner concentration 90 nM)
# Outline: as §1
Sequence,PBM binding z-score [1],PBM binding z-score [2],PBM binding z-score [3],PBM binding z-score [4],PBM binding z-score [5],PBM binding z-score [6],PBM binding z-score [7],PBM binding z-score [8],PBM binding z-score [9],PBM binding z-score [10],PBM binding z-score [11],PBM binding z-score [12],PBM binding z-score [13],PBM binding z-score [14],PBM binding z-score [15],PBM binding z-score [16],PBM binding z-score [17],PBM binding z-score [18],PBM binding z-score [19],PBM binding z-score [20]
GCTATTAGTTGCAAGGGCAACCGAATGATTCTCG,0.225,0.26,-0.0244,0.193,0.0622,0.193,0.483,0.912,0.0952,0.546,0.729,0.0802,-0.249,-0.171,0.499,0.243,0.11,-0.00266,-0.474,1.37
ATCTCTAGGTAACAACTTCAGTGAAAGAGAGGAC,0.55,0.485,0.102,0.396,0.978,0.493,0.782,0.618,0.652,0.573,3.07,2.74,1.64,1.45,0.774,0.286,0.641,0.537,0.713,0.586
GCAGACAGGTGAAACGCAGATAACTCAGGGTGGC,-0.337,-0.00809,-0.429,-0.285,-0.813,0.654,1.04,-0.0865,-0.367,-0.137,1.09,0.225,0.243,-0.959,0.214,-0.239,-0.278,-0.0859,-0.365,0.56
GCGACTGGGGCATCAGCAGGGTACCATAACTTAA,-0.653,-0.542,-0.531,0.192,-0.913,0.58,0.759,0.382,-0.46,-0.166,3.75,2.79,-0.747,-0.946,-0.494,-0.289,-0.457,-0.268,-1.05,0.517
CCTAGCAGGCCAGCGTCACTCAAGCATTTCGCTT,-0.634,-0.323,-0.436,-0.45,-0.612,-0.652,-0.466,-1.02,-1.25,-0.939,0.696,-0.171,-1.15,-1.61,-0.299,-0.806,-0.554,-0.721,-0.187,-0.122
CGAACTAGGTCAGAACAGGACACTGAAGGATGAT,1.48,1.37,0.372,0.71,-0.177,3.15,5.08,4.56,1.8,3.43,7.14,7.36,1.14,1.38,0.688,0.996,-0.0376,1.24,0.452,2.9
TCGAGTACGTTACCAATGGGGCATTCAGCTTTCT,-0.0711,-0.26,-0.435,0.321,-0.0116,0.16,-0.0505,0.394,1.32,0.788,0.846,-0.201,-0.329,-0.495,-0.459,0.154,-0.778,0.193,-0.477,0.0471
CGTGCAAGGTCAAGGTCAGTGAAAGAGACTCGAA,7.71,5.78,1.12,4.86,0.639,6.13,6.66,6.55,2.87,5.51,3.53,4.59,1.6,-0.363,4.25,4.99,1.2,5.11,2.15,5.53
TCTCGTAGATCAAAGGTTAAGAAAGCCGAAGCCT,1.56,1.85,-0.119,1.9,-0.471,3.46,4.19,5.74,4.84,6,1.73,1.46,-0.063,-0.642,0.726,1.89,-0.203,2.71,0.027,1.69
ATCGACAGGTCGTGAGGTGAGTATACAGAAAGGC,1.05,1.19,0.0757,0.943,0.0816,2.14,1.15,0.86,0.126,0.461,-0.42,0.86,-0.374,-0.491,0.776,0.904,0.267,1.86,0.537,1.88
GCTGCTAGGTCAACTAATGGTCAGCTAAAGCTCG,3.23,2.87,0.268,2.02,0.0624,3.29,2.45,3.11,0.435,2.19,4.24,3.84,-0.334,-0.784,1.66,1.37,-0.568,2.35,-0.116,4.03
CAGCCTAGGTCAGGCCCAGTATAGGAGGAACGTT,1.06,0.524,-0.444,0.0997,-0.815,1.45,0.633,0.673,-0.32,0.386,0.76,1.39,-0.686,-1.02,0.325,-0.0342,-0.609,0.588,-0.629,3.2
TCTTGTAGATCAGTAGGTTAAGAAAGCTGGCCAA,0.172,0.646,0.128,0.552,0.098,1.12,0.0222,1.98,2.94,2.31,2.89,2.61,0.246,0.243,0.822,0.448,0.0641,0.921,0.433,0.272
CTCGAAAGGTCGGTTGAGGTGGGTATACGGATAA,2.11,1.35,0.0862,1.31,0.332,2.36,0.284,0.726,0.0658,0.243,-0.182,0.818,-0.122,-0.109,1.13,2.08,0.36,1.53,0.507,2.99

# — the supplement of paper PMC6555819
